LDHA block: inhibitors of human lactate dehydrogenase A; purified LDHA, NADH/diaphorase-resazurin fluorescence; stronger effect = lower value; activity change, % (values are at about 110 or 230 µM); P00338; 480,000 tested, 0.15% active; in the data active = activity change below about -30%; inconclusive = mostly about -25% to -30%;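 note: plate controls were DMSO wells for no effect and wells without enzyme for full effect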
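Human LDH5 (2 nM) was incubated with 0.06 mM NADH and 0.2 mM pyruvate for 5 min at room temperature in Tris pH 7.4. Remaining NADH was coupled through diaphorase/resazurin, and resorufin fluorescence was read at 0 and 20 min.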
DT40 TDP1 CPT: DT40-hTDP1 cell growth loss with CPT; chicken DT40 Tdp1-/-;hTDP1 cells + 20 nM CPT, ATP luminescence, 48 h; Potency, µM (series often up to 46.2 µM), without a hit: at the highest dose activity change, negative = growth inhibition, actives largely listed as inhibitors; 420,000 tested, 12% active; note: potency is the fitted concentration of half-maximal effect; nearly all actives have a fitted effect of over 55% in size
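Chicken DT40 Tdp1-/- cells complemented with human TDP1, 400 cells/well, exposed to compounds plus 20 nM camptothecin for at least 48 h at 37 C; viability read as ATP content by CellTiter-Glo luminescence.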
IL-1B inflam inh: blocks inflammasome-driven IL-1 beta release; THP-1 LPS/ATP IL-1B secretion, AlphaLISA, 16 h; stronger effect = lower value; activity change, % at 57.5 µM; 360,000 tested, 4.7% active; in the data active = activity change below about -50%; inconclusive = mostly about -30% to -49%
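THP-1 cells pretreated 1 hr with compounds (up to 57.5 uM final), then stimulated with LPS (250 ng/mL final) plus ATP (1.25 mM final); secreted IL-1B measured by AlphaLISA after 16 hr, decreased signal indicating inhibition.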
Gal4-VP16 FLuc: Gal4-VP16 reporter inhibition counter-screen. Drosophila S2 Gal4-VP16 UAS-luciferase, luminescence, 20 h. 310,000 tested, 3.5% active. Potency, µM (titrated, usually from 53.6 µM), without a hit: at the top dose activity, negative = inhibition, actives largely listed as inhibitors. AID 2546;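 note: Gal4-VP16 expression switched on by copper sulfate through the metallothionein promoter; potency is the fitted concentration of half-maximal effect; nearly all actives have a fitted effect of over 50% in size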
RORg inh: blocks mouse ROR gamma transcriptional activity. P51450. Potency, µM (series often up to 53.6 µM), for the others: top-dose activity change, negative = inhibition, actives largely listed as inhibitors. Drosophila S2 Gal4-RORgamma UAS-luciferase reporter, 20 h. 310,000 tested, 5.4% active; note: potency is the fitted concentration of half-maximal effect; nearly all actives have a fitted effect of over 60% in size
Target sequence (P51450 whole entry, looked up, the tested form may be a part): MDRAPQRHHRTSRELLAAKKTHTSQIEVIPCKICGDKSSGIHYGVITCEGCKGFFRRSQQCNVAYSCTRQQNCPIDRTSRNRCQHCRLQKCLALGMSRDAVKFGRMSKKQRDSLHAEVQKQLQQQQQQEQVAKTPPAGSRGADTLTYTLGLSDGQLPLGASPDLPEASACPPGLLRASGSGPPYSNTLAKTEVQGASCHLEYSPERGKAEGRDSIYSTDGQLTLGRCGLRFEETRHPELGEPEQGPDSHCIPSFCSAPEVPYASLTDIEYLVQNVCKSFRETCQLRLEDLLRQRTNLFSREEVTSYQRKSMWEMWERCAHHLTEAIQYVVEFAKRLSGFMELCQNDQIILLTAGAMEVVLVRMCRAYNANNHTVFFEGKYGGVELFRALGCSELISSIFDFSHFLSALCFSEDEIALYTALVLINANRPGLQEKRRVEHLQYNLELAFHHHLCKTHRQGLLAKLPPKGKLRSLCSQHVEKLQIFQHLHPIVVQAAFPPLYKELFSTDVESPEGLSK
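Luminescence from a UAS-regulated Photinus luciferase reporter in stably transfected Drosophila Schneider cells is measured; decreased signal marks ROR gamma inhibition. Fusion expression is induced by 700 uM copper sulfate for 20 hr.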
TDP1 cell noCPT: qHTS for Inhibitors of human tyrosyl-DNA phosphodiesterase 1 (TDP1): qHTS in cells in absence of CPT; DT40 Tdp1-/- hTDP1 cells, no CPT, ATP luminescence, 48 h; Potency, µM (highest dose often 46.2 µM), without a hit: top-dose activity change, negative = growth inhibition, hits mostly inhibitors; 420,000 tested, 15% active; AID 686978, 2013; note: potency is the fitted concentration of half-maximal effect; nearly all actives have a fitted effect of over 55% in size
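Stably hTDP1-transfected Tdp1-null chicken DT40 cells were treated with library compounds minus camptothecin and grown for at least 48 hr at 37 °C, after which cellular ATP was quantified by luminescence.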
Numbers without * were called inactive; ? = inconclusive; nt = no result given; [ ] = another dose, or the depositor's remark. This is a sample that favours compounds with a hit; in the whole collection about 18% have one here. Unless noted, calls come from the whole dose curve; as a rule, active = well fitted curve in the direction sought with a large enough effect; inconclusive = small, poorly fitted or top-dose-only effect, or another doubt; inactive = no such curve, though single readings can be large; an effect the other way counts as inactive or inconclusive. Unless noted, % is set by controls: 0 for no effect and ±100 for the full control effect.

SMILES	LDHA block	DT40 TDP1 CPT	IL-1B inflam inh	Gal4-VP16 FLuc	RORg inh	TDP1 cell noCPT
COCCNc1oc(-c2ccco2)nc1S(=O)(=O)c1ccc2c(c1)OCCO2	0	nt	nt	nt	nt	nt
COc1ccccc1CNC(=O)c1ccc(-c2ccccc2C(F)(F)F)o1	0	21µM*	-15	-30%	?	21µM*
Cc1cccc(C(=O)Nc2sc3c(c2C(=O)Nc2ccccc2)CCC3)c1	-8	-27%	nt	nt	nt	?
O=C(Nc1cccc(-c2nn3cnnc3s2)c1)c1ccccc1	-3	nt	nt	nt	nt	nt
CCOc1ccc(-c2csc(/C(C#N)=C\c3ccc(O)c([N+](=O)[O-])c3)n2)cc1	-5	3.7µM*	-6	?	-63%	4.6µM*
Cc1ccc(C(=O)Nc2nc3ccc(S(=O)(=O)N(C)C)cc3s2)cc1C	-12	nt	nt	nt	nt	nt
CN1CCN(c2nc(-c3ccc(Cl)c(Cl)c3)nc3ccccc23)CC1	nt	nt	nt	-8%	16%	nt
CCOc1ccccc1Nc1ccc2cc(S(=O)(=O)N3CCCCC3)ccc2n1	4	?	nt	nt	nt	18µM*
CCOC(=O)N1CCN(C(=O)c2cc(-c3ccc(OCC)cc3)nc3ccccc23)CC1	-13	4.6µM*	17	?	-23%	3.7µM*
CCOC(=O)[C@]12CCC=C1N(Cc1ccc(Cl)cc1Cl)C(=O)[C@H](CC(=O)NCCCN1CCCC1=O)C2	-2	18µM*	-12	nt	nt	?
Cc1ccc(NC(=O)/C(C#N)=C/c2cn(CC(=O)NCc3ccco3)c3ccccc23)cc1C	-4	5%	-12	-27%	-34%	1%
O=C(Cc1ccsc1)N1CCC(c2nc3c(nnn3Cc3c(F)cccc3Cl)c(=O)[nH]2)CC1	3	nt	nt	nt	nt	nt
CN(C)CCCNc1cc(-c2ccccc2)nc2cc(-c3cccc(F)c3)nn12	1	?	-88*	?	?	7.3µM*
O=C(CSc1nc2ccccc2c(=O)n1-c1ccc(F)c(Cl)c1)Nc1cccc(S(=O)(=O)N2CCOCC2)c1	-5	16µM*	9	-17%	40%	?
C[C@@]12CCC[C@@](C)(C(=O)O)C1CC[C@@]13C[C@@H](NCc4ccccc4)[C@@](C)(CCC12)C3 (stereo not given in full)	-7	?	0	nt	nt	21µM*
O=c1[nH]c(C2CCN(S(=O)(=O)c3ccccc3F)CC2)nc2c1nnn2Cc1ccc(F)cc1	-5	-9%	-22	10%	-3%	-24%
COc1ccc(C)cc1NC(=O)CN1C(=O)CSc2ccc(S(=O)(=O)N3CCCC3)cc21	-3	?	-23	-4%	-7%	?
CC(/C=N/n1c(COc2ccccc2)n[nH]c1=S)=C\c1ccco1	-1	4%	nt	-19%	7.1µM*	-13%
CN(C)c1ccc(/C=C/c2ccnc3ccc(Br)cc23)cc1	-4	5.6µM*	nt	nt	nt	5.6µM*
C/C=C1\COC(C(=O)NCc2cccc(OC)c2OC)(C(F)(F)F)C=C1C=C1CCCCC1 (stereo not given)	3	15µM*	?	2%	?	16µM*
Cc1cc(N2CCN(C(=O)c3ccco3)CC2)n2nc(C)c(-c3ccc(Cl)cc3)c2n1	nt	nt	nt	-2%	10%	nt
Cc1ccc(O)c(NC(=S)NC(=O)c2ccc(-c3ccc(Cl)cc3)o2)c1	-4	23µM*	-5	nt	nt	26µM*
CC(=O)Oc1ccc(OC(C)=O)c(SCCCCCCl)c1	1	2.1µM*	-63*	-6%[10 µM]	?	2.9µM*
Cc1ccccc1OCC(=O)NCC(=O)OCC(=O)c1ccc([N+](=O)[O-])cc1	-4	26µM*	?	-5%	-8%	11µM*
CCC(C)[C@H]1CNCCN1CCc1cc(C(F)(F)F)cc(C(F)(F)F)c1 (stereo not given in full)	0	?	-66*	nt	nt	18µM*
SMILES	LDHA block	DT40 TDP1 CPT	IL-1B inflam inh	Gal4-VP16 FLuc	RORg inh	TDP1 cell noCPT
C=CCC1S/C(=N/N=C/c2cccs2)NC1=O (stereo not given)	0	-4%	10	5.6µM*	2µM*	?
C[C@H](NC(=O)c1[nH]cnc1C(=O)N[C@H](C)c1ccccc1)c1ccccc1	-4	?	15	nt	nt	?
COCCC(=O)N1CCC(Oc2ccc(C(=O)N(C)CCCC3CCCC3)cc2)CC1	-1	?	-30	-8%	?	?
CCCOc1ccc(NC(=O)COc2ccc(C)c(C)c2)c2cccnc12	-12	nt	nt	nt	nt	nt
O=C(O)c1cccc(N2C(=O)c3cccc4c(Cl)ccc(c34)C2=O)c1	12	?	-52*	-11%	8%	-14%
CCNC(=S)N/N=C(\C)c1ccc(N2CCOCC2)cc1	-7	-24%	-9	3.5µM*	2.5µM*	?
CCC(C)(C)C(=O)Nc1nc2c(s1)C(=O)CC(C)(C)C2	-1	nt	nt	nt	nt	nt
O=C(COC(=O)c1cnc(Cl)c(Cl)c1)c1ccc(F)cc1	-8	-10%	-25	nt	nt	12%
CCc1ccc(N2C=C(C(=O)OC)C(c3ccc(OC)cc3)C(C#N)=C2N)cc1 (stereo not given)	2	?	-25	nt	nt	-82%
CCOc1ccc(NC(=O)c2c(NC(=O)c3cccc(C)c3)sc3c2CCC3)cc1	-5	-6%	nt	nt	nt	-1%
COc1ccc(NC(=O)C(Sc2nnc(-c3ccco3)n2N)c2ccccc2)cc1Cl (stereo not given)	1	nt	nt	nt	nt	nt
CCOC(=O)c1ccc(-c2ccc(/C=N/NC(=O)CN(c3cccc(C)c3)S(C)(=O)=O)o2)cc1	2	?	13	-11%	18%	15µM*
COC(=O)C1=C(C)OC(N)=C(C#N)C1c1cccc(C(F)(F)F)c1 (stereo not given)	8	nt	nt	nt	nt	nt
COc1cccc2sc(N(CCCN(C)C)C(=O)c3ccc(S(=O)(=O)N4CCc5ccccc5C4)cc3)nc12	-4	15µM*	-97*	28µM*	-89%	10µM*
N#CC(CCc1ccc([N+](=O)[O-])cc1)(CCc1ccc([N+](=O)[O-])cc1)C(N)=O	17	23µM*	0	nt	nt	13µM*
CC(C(=O)Nc1ccccc1)C(=O)Nc1ccccc1	2	-1%	-5	-5%	-2%	5%
Cc1ccc(S(=O)(=O)n2nccc2-c2c(-c3ccc(Cl)cc3)noc2C)cc1	-5	?	-14	-10%	?	16µM*
COc1ccc(C(=O)/C=C/C(=O)N(CC(=O)NC2CCCCC2)Cc2ccc(F)cc2)c(O)c1	-4	5.2µM*	-98*	7.1µM*	-12%	4.6µM*
O=c1[nH]c(C2CCN(S(=O)(=O)c3cccc(C(F)(F)F)c3)CC2)nc2c1nnn2Cc1cccc(F)c1	1	18µM*	-68*	?	-11%	21µM*
COc1ccc(S(=O)(=O)Oc2ccc3c(c2)O/C(=C\c2cccc(C)c2)C3=O)cc1	-2	nt	nt	nt	nt	nt
CC1CN(S(=O)(=O)c2ccc(C(=O)Nc3nnc(-c4ccco4)o3)cc2)CC(C)O1 (stereo not given)	8	23µM*	7	3.2µM*	1µM*	?

Compound activity (PubChem)
